Only some compounds are listed: those with a hit (about 7.3% of all), similar ones and a draw of the others.
Rab9 prom act = activates the Rab9 promoter; Huh7 Rab9 promoter-luciferase reporter, luminescence, 24 h; Potency, µM (highest dose often 9.22 µM), for the others: at the highest dose activation, negative = inhibition, actives largely listed as activators; 320,000 compounds, 2.8% hits; note: % of control where 0% means no effect; nearly all actives have a fitted effect of over 60% in size
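Steps: seed 1500 Huh7 Rab9-luc cells per well, rest 2 h at 37 °C; add compound in DMSO; incubate 24 h; add luciferase reagent, 10 min ambient; read luminescence.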
NPC1 promoter act = activates the NPC1 promoter. Huh7 NPC1 promoter luciferase reporter, 24 h. Potency, µM (top dose mostly 9.22 µM), for the others: at the highest dose activation, usual class: activators. 320,000 compounds, 2.4% hits. AID 485313; note: % of control where 0% means no effect; nearly all actives have a fitted effect of over 60% in size
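Huh7 cells stably carrying NPC1 promoter–luciferase, plated in Opti-MEM with 10% FBS for 2 h, were exposed to compound in DMSO for 24 h at 37 °C; luciferase reagent was added for 10 min and luminescence read.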
KinaseGlo FLuc = counter-screen: inhibitors of Kinase-Glo firefly luciferase; Kinase-Glo luciferase, ATP luminescence, 8 min; AID 1379; Potency, µM (titrated, usually from 38.3 µM), inactives show at the top dose activity change, negative = inhibition, hits mostly inhibitors; 200,000 compounds, 0.28% hits; Q27757; note: % is set by controls: 0 for no effect and ±100 for the full control effect; nearly all actives have a fitted effect of over 60% in size
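Substrate mix (final 50 mM imidazole pH 7.2, 50 mM KCl, 7 mM MgCl2, 10 uM ATP, 0.01% Tween 20, 0.05% BSA) plus pin-tool compound, then Kinase-Glo detection mix; 8 min ambient, luminescence read.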
SMN2 splice enh = increases expression of the SMN2 splice variant; HEK293 SMN2-luciferase splicing reporter, luminescence, 30-36 h; Potency, µM (top dose mostly 46.1 µM), inactives show at the highest dose activity change, positive = activation, most hits filed as activators; 210,000 compounds, 2.8% hits; note: % of control where 0% means no effect; nearly all actives have a fitted effect of over 55% in size
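HEK293 cells carry an SMN2 minigene-luciferase reporter in which exon 7 inclusion puts luciferase in frame. Cells were seeded at 2000 cells/well, attached for 10-12 hours, then exposed to compounds for 30-36 hours at 37C before ONE-Glo luminescence.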
FLuc counter = inhibits or activates purified firefly luciferase, miR-21 counter-screen. purified FLuc, Km substrates, luminescence inhibition. P08659. AID 588342. Potency, µM (series often up to 57.5 µM), inactives show at the top dose activity change, negative = inhibition, most hits filed as inhibitors. 360,000 compounds, 6.9% hits;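 note: plate controls were vehicle for no effect and reference inhibitor for full effect; nearly all actives have a fitted effect of over 55% in size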
Target sequence (P08659 whole entry, looked up): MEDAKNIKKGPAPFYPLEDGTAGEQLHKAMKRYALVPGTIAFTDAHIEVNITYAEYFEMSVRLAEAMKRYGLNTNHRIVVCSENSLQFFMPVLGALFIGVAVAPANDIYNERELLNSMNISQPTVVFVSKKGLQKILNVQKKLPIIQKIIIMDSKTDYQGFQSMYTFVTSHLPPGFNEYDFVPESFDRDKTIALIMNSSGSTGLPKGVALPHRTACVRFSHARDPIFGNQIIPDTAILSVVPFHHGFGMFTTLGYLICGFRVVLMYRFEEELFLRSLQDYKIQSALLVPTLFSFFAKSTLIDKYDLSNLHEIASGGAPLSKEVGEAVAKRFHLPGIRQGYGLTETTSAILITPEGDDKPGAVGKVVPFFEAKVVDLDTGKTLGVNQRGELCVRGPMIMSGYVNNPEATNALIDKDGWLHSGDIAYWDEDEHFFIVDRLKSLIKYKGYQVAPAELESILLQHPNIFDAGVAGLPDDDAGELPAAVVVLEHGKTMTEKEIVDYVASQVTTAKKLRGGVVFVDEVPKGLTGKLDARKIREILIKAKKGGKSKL
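Purified P. pyralis luciferase (10nM final) with 10uM D-luciferin and 10uM ATP (Km levels) in 50mM Tris acetate pH 7.5, 10mM Mg acetate, 0.01% Tween-20, 0.05% BSA; qHTS 6-point titration, ~60 µM downward; luminescence read.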
* marks the source's active call; other numbers are inactive results; ? = inconclusive; . = no result given. Calls come from the whole dose curve; as a rule, active = well fitted curve in the direction sought with a large enough effect; inconclusive = small, poorly fitted or top-dose-only effect, or another doubt; inactive = no such curve, though single readings can be large; an effect the other way counts as inactive or inconclusive. Potency is the fitted concentration of half-maximal effect.

SMILES	Rab9 prom act	NPC1 promoter act	KinaseGlo FLuc	SMN2 splice enh	FLuc counter
Cc1ccc(CNC(=O)Nc2cc(C(=O)NCc3cccc(F)c3)ccc2N2CCCC2)cc1	.	.	.	.	6%
Cn1c(=O)c2[nH]c(-c3ccccc3O)nc2n(C)c1=O	-5%	25%	-1%	-2%	-17%
Fc1ccc(Nc2nc(-c3cccnc3)nc3ccccc23)cc1	.	.	-5%	-26%	.
S=C(N/N=C/c1ccc2ncccc2c1)Nc1ccccc1	?	?	-4%	?	4.8µM*
CN(C(=O)c1ccc(NC(=O)c2ccco2)cc1)c1ccccc1	?	?	.	.	17µM*
CCc1ccc(NC(=O)c2cnn(-c3ccccc3)c2C)cc1	0.56µM*	0.5µM*	-8%	5.6µM*	0.67µM*
Cc1ccc(C(=O)Nc2ccc3nccnc3c2)cc1	0.45µM*	0.89µM*	-13%	3.2µM*	0.95µM*
C(=N\Nc1nc(-c2ccccn2)nc2ccccc12)/c1ccccc1	-30%	-9%	.	.	11µM*
Cc1ccc(C)c(Nc2nc(N)c3ccccc3n2)c1	2.5µM*	2.5µM*	-11%	14µM*	4.8µM*
N/C(=N\OC(=O)COc1ccc(Cl)cc1Br)c1cccnc1	4µM*	3.2µM*	-2%	-1%	2.7µM*
Cc1cc(NC(=O)c2ccccc2Cl)no1	4µM*	?	-6%	?	15µM*
Cc1ccc(NC(=O)CN(CCc2ccccc2)S(=O)(=O)c2ccccc2)c(C)c1	.	.	.	-14%	1%
Cn1c(N)c(C(=O)CSc2ccc3c(c2)OCCO3)c(=O)n(C)c1=O	6%	-1%	-7%	-20%	?
O=C(C1CCN(S(=O)(=O)c2cccs2)CC1)N1CCN(c2ccccc2F)CC1	.	.	.	1%	-8%
COc1ccc(Cl)cc1NC(=O)CN(c1cccc(C)c1C)S(=O)(=O)c1ccccc1	.	.	.	-19%	-5%
O=C(Nc1ccccn1)c1ccc2c(=O)n3c(nc2c1)CCCCC3	0.56µM*	1µM*	.	.	4.8µM*
COc1ccccc1N1CCN(C(=O)C2CCN(S(=O)(=O)c3cn(C)cn3)CC2)CC1	.	.	.	.	-1%
CC1(C)CC(=O)C2=C(C1)c1c(ccc3ncccc13)NC2c1cccs1 (stereo unspecified)	-24%	-19%	0%	26%	-1%
COc1ccc(NC(=O)CSc2ncc(-c3ccc(Cl)cc3)[nH]2)cc1OC	.	.	.	-19%	-28%
O=C(Nc1ccc(Cc2ccc(NC(=O)N3CCOCC3)cc2)cc1)N1CCOCC1	-2%	-1%	-4%	0%	?
Cc1cc(/C=C2\SC(=S)NC2=O)c(C)n1C	-7%	3%	-3%	11%	27µM*
C/C(=N/NC(=O)c1ccc(Br)s1)c1cccnc1	?	28%	.	.	15µM*
Fc1ccc(/C=N/NC2=Nc3cccc4cccc2c34)cc1	1.6µM*	1.6µM*	-5%	11µM*	1.7µM*
CCOc1ccc(-c2csc(NC(=O)C3CCCO3)n2)cc1 (stereo unspecified)	11%	18%	1%	3%	15µM*
Brc1ccccc1-c1nnc(COc2cccc3cccnc23)o1	-3%	2%	-9%	?	?
CC(=O)NC(=O)c1ccc(-c2ccc(Cl)cc2)o1	19%	-2%	-4%	.	5.4µM*
COc1ccc(Cl)cc1NC(=O)c1cc2ccccn2n1	.	.	.	.	-2%
O=C(NC(c1cccnc1)C(F)(F)F)c1cc(COc2ccc3c(c2)CCCC3)on1 (stereo unspecified)	6%	-3%	.	.	15µM*
CCOC(=O)c1nn(-c2ccc(C)c(C)c2)cc1O	15%	?	-7%	0%	4.3µM*
Cc1ccc(-c2nc3cc(NC(=O)c4cc(Br)ccc4Cl)ccc3o2)cc1	.	.	.	18%	-19%

Compound activity deposited in PubChem BioAssay by National Center for Advancing Translational Sciences (NCATS).
